{"source": "PubChem BioAssay (EPA / NIEHS)", "note": "More than one record can exist for a structure, and the calls need not agree. The source made the active and inactive calls. The calls were made as follows: active = hit-call score of the fitted dose curve at least 0.9, where 1 is the maximum; inactive = score below 0.9.", "data": [{"assay": "APR_HepG2_MitoticArrest_72hr: Apredica 72-hour HepG2 Assay for Mitotic Arrest (AID 2282918)", "details": "high-content imaging, actives raise or lower the signal", "description": "APR_HepG2_72hr is a cell-based, multiplexed-readout assay that uses HepG2, a human liver cell line, with measurements taken at 72 hours after chemical dosing in a 384-well plate.APR_HepG2_MitoticArrest_72hr is one of 10 assay component(s) measured or calculated from the APR_HepG2_72hr assay. It is designed to make measurements of cell phenotype, a form of morphology reporter, as detected with fluorescence intensity signals by HCS Fluorescent Imaging technology.Data from the assay component APR_HepG2_MitoticArrest_72hr was analyzed into 1 assay endpoint. This assay endpoint, APR_HepG2_MitoticArrest_72hr, was analyzed with bidirectional fitting relative to DMSO as the negative control and baseline of activity. Using a type of morphology reporter, measures of protein for gain or loss-of-signal activity can be used to understand the signaling at the pathway-level as they relate to the gene . Furthermore, this assay endpoint can be referred to as a primary readout, because this assay has produced multiple assay endpoints where this one serves a signaling function. To generalize the intended target to other relatable targets, this assay endpoint is annotated to the cell cycle intended target family, where the subfamily is arrest.\nCells were treated with dimethyl sulfoxide (DMSO) as a solvent control at a final concentration of 0.5% v/v or with compounds in DMSO with a resulting final DMSO concentration of 0.5% v/v. Compound treatment was done at concentrations of 0.39, 0.78, 1.56, 3.12, 6.24, 12.5, 25, 50, 100, and 200 uM in duplicate on each plate. Cells were treated with compounds for 1, 24, or 72 hr. Carbonyl […] m-chloro-phenylhydrazone (CCCP) and taxol were used as positive controls for mitochondrial function and cytoskeletal stability, respectively; DMSO served as the negative control for this experiment. Cells were fixed by the direct addition of 50 uL formaldehyde in Hank's Balanced Salt Solution (HBSS) to a final concentration of 3.7%. After incubation in the fixation medium for 30 min at room temperature (293-298 K), cells were rinsed twice with HBSS and treated with cell permeabilization buffer (16 uL of 0.5% Triton X-100) for 10 min at room temperature (293-298 K) before labeling. For mitochondrial membrane potential and mitochondrial measurements, pre-fixed cells were incubated with 50 uL of MitoTracker Red CMXRos (Invitrogen) at a concentration of 250 nM for 30 min before fixation. In the remaining cases, post-fixed cells were labeled by incubation with a multiplexed mixture of primary antibodies in HBSS for 60 min at room temperature (293-298 K) to detect immunoreactivity of c-Jun (1:500), phospho-histone H3 (1:100), phospho-histone H2A.x (1:200), p53 (1:400), alpha-tubulin (1:200) and Hoechst 33342 (2 ug/mL). Cells were labeled for multiplexed imaging on two separate plates: a) Hoechst 33342, MitoTracker Red, phospho-histone H3, and alpha-tubulin, and b) Hoechst 33342, phospho-histone H2A.x, and c-Jun. A final rinse with HBSS (50 uL) was performed before analysis. The primary and secondary antibodies for the proteins were phospho-histone H3 (rabbit anti-phospho-histone H3 and FITC-donkey anti-rabbit IgG), phospho-histone H2A.x (mouse anti-phospho-histone H2A.x and FITC-donkey anti-mouse IgG), c-Jun (rabbit anti-phospho-c-Jun and Cy3-donkey anti-rabbit IgG), p53 (sheep anti-p53 and Cy5-donkey anti-sheep IgG), alpha-tubulin (mouse anti-alpha-tubulin and Cy5-donkey anti-mouse IgG). These antibodies are available as the CellCiphr HepG2 assay kit (Millipore).Digital images of each well were captured using a Cellomics ArrayScan VTI (Thermo Scientific Cellomics) (0.8 NA objective, 0.63x optical coupler, and XF-93 filter set) at 20x magnification. The images were acquired using the autofocus feature of the ArrayScan instrument, which entails the following steps. First, the camera focuses on channel 1 (Hoechst 33342), where nuclei are identified. Second, a Z offset of 1 um is used for capturing mitochondria (MitoTracker Red). […]", "values": [{"smiles": "CC(C)(c1ccc(O)cc1)c1ccc(O)cc1", "outcome": "inactive"}, {"smiles": "CCCOC(=O)NCCCN(C)C", "outcome": "inactive"}, {"smiles": "CC1(C)C(C=C(Cl)Cl)C1C(=O)OCc1cccc(Oc2ccccc2)c1", "note": "(stereo not given)", "outcome": "inactive"}, {"smiles": "CCOC(=O)c1ccc(O)cc1", "outcome": "inactive"}, {"smiles": "COC(=O)c1cccc(C)c1S(=O)(=O)NC(=O)Nc1nc(OCC(F)(F)F)nc(N(C)C)n1", "outcome": "inactive"}, {"smiles": "O=C(Nc1ccc([N+](=O)[O-])cc1Cl)c1cc(Cl)ccc1O", "AC50": "0.238 µM (active)"}, {"smiles": "COC(=O)CSc1cc(N=c2sc(=O)n3n2CCCC3)c(F)cc1Cl", "outcome": "inactive"}, {"smiles": "COC(=O)c1ccccc1S(=O)(=O)NC(=O)Nc1nc(OC(F)F)cc(OC(F)F)n1", "outcome": "inactive"}, {"smiles": "CCNc1nc(N)nc(Cl)n1", "outcome": "inactive"}, {"smiles": "CN(C)C(=O)Nc1ccc(Cl)c(Cl)c1", "outcome": "inactive"}, {"smiles": "CCCCOC(=O)C(C)Oc1ccc(Oc2ccc(C(F)(F)F)cn2)cc1", "note": "(stereo not given)", "outcome": "inactive"}, {"smiles": "c1ccc(Nc2ccccc2)cc1", "outcome": "inactive"}, {"smiles": "Oc1ccc(C(c2ccc(O)cc2)C(Cl)(Cl)Cl)cc1", "AC50": "85.6 µM (active)"}, {"smiles": "CCC(C)OC(=O)N1CCCCC1CCO", "note": "(stereo not given)", "outcome": "inactive"}, {"smiles": "CCOC(=O)C(C)Oc1ccc(Oc2nc3ccc(Cl)cc3o2)cc1", "note": "(stereo not given)", "outcome": "inactive"}, {"smiles": "OB(O)O", "outcome": "inactive"}, {"smiles": "CCOC(=O)COc1cc(-n2ncc(C(F)(F)F)c(C)c2=O)c(F)cc1Cl", "outcome": "inactive"}, {"smiles": "COC(=O)c1c(Cl)nn(C)c1S(=O)(=O)NC(=O)Nc1nc(OC)cc(OC)n1", "outcome": "inactive"}, {"smiles": "COc1nc(C)nc(NC(=O)NS(=O)(=O)c2ccccc2OCCCl)n1", "outcome": "inactive"}, {"smiles": "CCCOC(=O)c1ccc(C(=O)OCCC)nc1", "outcome": "inactive"}, {"smiles": "COC(=O)c1ccc(I)cc1S(=O)(=O)NC(=O)Nc1nc(C)nc(OC)n1", "outcome": "inactive"}, {"smiles": "CC(C)CCCCCCc1ccc(O)cc1", "AC50": "30.9 µM (active)"}, {"smiles": "O=C(O)C1(C(=O)Nc2ccc(Cl)cc2Cl)CC1", "outcome": "inactive"}, {"smiles": "CC(=O)[C@H]1CC[C@H]2[C@@H]3CCC4=CC(=O)CC[C@]4(C)[C@H]3CC[C@]12C", "AC50": "81.6 µM (active)"}, {"smiles": "S=C([S-])NCCNC(=S)[S-].[Mn+2]", "outcome": "inactive"}, {"smiles": "O=C(c1ccccc1)C1CCCCC1", "outcome": "inactive"}, {"smiles": "C=CCOC(Cn1ccnc1)c1ccc(Cl)cc1Cl", "note": "(stereo not given)", "AC50": "78.5 µM (active)"}, {"smiles": "N[C@@H](Cc1cc(I)c(Oc2ccc(O)c(I)c2)c(I)c1)C(=O)O", "outcome": "inactive"}, {"smiles": "CCN(Cc1c(F)cccc1Cl)c1c([N+](=O)[O-])cc(C(F)(F)F)cc1[N+](=O)[O-]", "outcome": "inactive"}, {"smiles": "C#C[C@]1(O)CC[C@H]2[C@@H]3CCC4=CC(=O)CC[C@@H]4[C@H]3CC[C@@]21CC", "outcome": "inactive"}, {"smiles": "CCOC(=O)[C@H](C)Oc1ccc(Oc2nc3ccc(Cl)cc3o2)cc1", "outcome": "inactive"}, {"smiles": "CCCCC(CC)COC(=O)c1ccccc1C(=O)O", "note": "(stereo not given)", "outcome": "inactive"}, {"smiles": "CCC(O)=C1C(=O)CC(C(=O)O)CC1=O", "note": "(stereo not given)", "outcome": "inactive"}, {"smiles": "COc1c(Cl)ccc(Cl)c1C(=O)O", "outcome": "inactive"}, {"smiles": "CCCCC(CC)CN1C(=O)C2C3C=CC(C3)C2C1=O", "note": "(stereo not given)", "outcome": "inactive"}, {"smiles": "C[C@]12C[C@H](O)[C@H]3[C@@H](CCC4=CC(=O)CC[C@@]43C)[C@@H]1CC[C@@H]2C(=O)CO", "AC50": "86.1 µM (active)"}, {"smiles": "S=C(S)NCCNC(=S)S.[Mn+2].[S-]C([S-])=NCCN=C([S-])[S-].[Zn+2]", "AC50": "51.9 µM (active) [middle of 5 runs]", "outcome": "inactive"}, {"smiles": "COC(=O)c1ccccc1C(=O)O", "outcome": "inactive"}, {"smiles": "O=C(O)c1ccccc1", "outcome": "inactive"}]}]}
